Rows were chosen to be rich in hits. Some 6% of all compounds tested hit in one or more screens of this group.
D1 agonist: Allosteric Agonists of the Human D1 Dopamine Receptor: qHTS. AID 504660, 2011. actives 1% (n = 360,000). HEK293 T-REx D1 cells, calcium flux, agonist mode. activation, % at 2 µM; in the data active means activation above about 30%
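Agonism was scored from calcium flux recorded over 180 s (1 read/s) after pintool compound addition, following a 10-cycle baseline. Cells were inducible force-coupled HEK293 TREx D1, plated overnight at 30 C and loaded with no-wash calcium dye.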
D1 antag: Antagonist of Human D 1 Dopamine Receptor: qHTS. AID 504652, 2011. activity change, negative = inhibition, % at 10 µM. actives 3.2% (n = 360,000). HEK293 TREx D1 cells, calcium flux, dopamine EC80; hits give low values; in the data active means activity change below about -30%
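Antagonism measured as reduced calcium response to an EC80 dopamine addition following 180 s compound pre-read; cells were inducible HEK293 Trex D1 plated overnight at 30 C, read kinetically at 1 cycle/sec.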
DRD3 antagonist: qHTS of D3 Dopamine Receptor Antagonist: qHTS; D(3) dopamine receptor (Homo sapiens), P35462; D3R cells, DiscoveRx beta-arrestin luminescence, antagonist mode; hits give low values; max response, negative = inhibition, %; actives 2.5% (n = 360,000); in the data active means max response below about -50%; inconclusive means no clear call, values can overlap the other calls
Target sequence (P35462 whole entry, looked up): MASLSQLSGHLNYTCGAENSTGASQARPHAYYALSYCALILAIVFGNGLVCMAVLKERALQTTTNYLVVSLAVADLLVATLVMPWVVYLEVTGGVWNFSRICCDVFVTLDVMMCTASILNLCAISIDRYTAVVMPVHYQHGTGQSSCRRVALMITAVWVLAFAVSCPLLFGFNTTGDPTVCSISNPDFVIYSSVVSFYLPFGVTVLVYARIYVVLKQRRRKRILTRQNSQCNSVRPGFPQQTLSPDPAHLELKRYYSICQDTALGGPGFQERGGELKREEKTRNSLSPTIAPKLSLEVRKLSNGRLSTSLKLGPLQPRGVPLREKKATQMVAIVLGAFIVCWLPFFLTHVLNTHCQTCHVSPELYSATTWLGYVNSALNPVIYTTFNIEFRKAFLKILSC
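Cells plated overnight at 1500 cells/well, then exposed to library compounds with dopamine controls for 90 minutes at 37 degrees C. DiscoveRx reagent added for 30–60 minutes at room temperature; luminescence read, quantitative HTS format.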
D1 potentiator: Potentiators of Human D1 Dopamine Receptor: qHTS; actives 0.036% (n = 360,000); AID 504651, 2011; D(1A) dopamine receptor (Homo sapiens), P21728; potentiation, % at 10 µM; HEK293 TREx D1 cells, calcium flux, dopamine EC20 potentiation; in the data active means potentiation above about 30%
Chronic BCR inh: qHTS Assay to Find Inhibitors of Chronic Active B-Cell Receptor Signaling; ABC-DLBCL IkBa-CBG/CBR reporter, luminescence ratio, 4 h; Potency, µM (doses to about 46.1 µM), actives largely listed as inhibitors; actives 0.05% (n = 340,000); active means well fitted inhibition curve with a large enough effect in the signal ratio, with a control signal flat, not every such curve was filed as active; inconclusive means small, poorly fitted or top-dose-only effect, or effect the other way, or a change in a side signal; the % refers to the signal ratio
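Cell line TMD8 (human ABC DLBCL), stably expressing tet-inducible CBG68-IkBa fusion and CBR; IMDM/0.5% FBS; cpd up to 46 uM; dox induction, 4 h, 37C/5% CO2; dual luminescence; green/red ratio; MG132 control.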
D3 ag: qHTS of D3 Dopamine Receptor Agonist: qHTS | D(3) dopamine receptor (Homo sapiens), P35462 | D3R DiscoveRx beta-arrestin cells, luminescence, 90 min | max activation, % | actives 0.58% (n = 410,000); in the data active means max activation above about 30%
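Agonist mode: compounds and dopamine controls were applied to plated cells for 90 min at 37 degrees C after an overnight attachment at 1500 cells/well. Luminescent read-out followed 30 - 60 minutes at room temperature with DiscoveRx detection reagent.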
Of the large screens only hits and unclear results are named; the others gave an inactive call; ! = not active in a repeat.

CCN(C[C@H]1N[C@@](Cc2ccccc2)(C(=O)OC)[C@H]2C(=O)N(Cc3ccccc3)C(=O)[C@@H]12)S(=O)(=O)c1ccccc1	DRD3 antagonist -72.2 (no result: D1 agonist, D1 antag, D1 potentiator)
Cc1nc(-c2ccccc2)sc1CCNC(=O)C(=O)Nc1ccc(F)c(Cl)c1	none (no result: DRD3 antagonist, Chronic BCR inh)
Cc1ccc([C@@H]2CC=C(C(=O)O)[C@H](c3ccc(F)cc3)N2S(=O)(=O)c2ccc(C)cc2)cc1	DRD3 antagonist -83
CCOc1ccc(NS(=O)(=O)c2ccc3c(c2)CCCN3C(=O)C2CCC2)cc1	none (no result: DRD3 antagonist, Chronic BCR inh)
O=c1c2ccccc2nc(-c2ccc(Cl)cc2)n1CCCOc1ccccc1F	none (no result: DRD3 antagonist, Chronic BCR inh)
COc1cc2c(-c3ccccc3C)nc3c(c(C)nn3-c3ccccc3)c2cc1OC	D3 ag 41 (no result: DRD3 antagonist, Chronic BCR inh)
CC(C)Oc1ccc(CNC(=O)Cn2c(=O)c3cccn3c3cccnc32)cc1	D1 antag -81, Chronic BCR inh inconclusive
COc1c(C(=O)Nc2ccc(CN3CCOCC3)cc2)cc2ccccc2c1Br	D1 antag -31
COC(=O)[C@]12CCCCC=C1N(Cc1cccc3ccccc13)C(=O)[C@H](CC(=O)N1CCCCC1)C2	none (no result: D1 agonist, D1 antag, D1 potentiator, Chronic BCR inh)
CC(COc1ccccc1)NC(C)C(O)c1ccc(O)cc1 (stereo not given)	DRD3 antagonist -87
Cc1cc(=O)[nH]c(SCC(=O)Nc2nc(-c3ccccc3)c(-c3ccccc3)o2)n1	Chronic BCR inh inconclusive
Cc1ccccc1-c1ccnc2c(-c3ccc(F)cc3)c(C)nn12	none (no result: DRD3 antagonist, Chronic BCR inh)
COCc1cc(=O)[nH]c(/N=C(\N)Nc2ccccc2C)n1	none
O=C(OCc1cc(=O)n2nc(C3CCCCC3)sc2n1)c1ccc(F)cc1	none (no result: DRD3 antagonist, Chronic BCR inh)
Clc1ccccc1N1CCN(Cc2ccc(Br)o2)CC1	DRD3 antagonist -60 (no result: D1 agonist, D1 antag, D1 potentiator, Chronic BCR inh)
CC(C)c1ccc(S(=O)(=O)N2CCN(CC(=O)Nc3ccc4c(c3)OCO4)CC2)cc1	D1 antag -30
C[C@H](CSC(=O)c1ccccc1)C(=O)N1C[C@@H](Sc2ccccc2)C[C@H]1C(=O)O	none (no result: D1 agonist, D1 antag, DRD3 antagonist, D1 potentiator, Chronic BCR inh)
CCCC#Cc1cnc2c(c1)C(=O)N([C@H](C)CO)C[C@@H](C)[C@H](CN(C)S(=O)(=O)c1cccc(OC)c1)O2	none (no result: D1 agonist, D1 antag, D1 potentiator, Chronic BCR inh)
O=C(c1ccc2c(c1)OCO2)C1CCCN(Cc2ccc(OC(F)F)cc2)C1 (stereo not given)	DRD3 antagonist -76
COc1ccc(F)cc1C(=O)C1CCCN(Cc2cn(C)c3ccccc23)C1 (stereo not given)	DRD3 antagonist -92, Chronic BCR inh inconclusive
Cn1ncc2c(=O)n(CC(=O)NC34CC5CC(CC(C5)C3)C4)cnc21	D1 antag -34, Chronic BCR inh inconclusive
CCOC(=O)C1CCN(C(=O)c2ccccc2)C(CC)C1=O (stereo not given)	none (no result: D1 agonist, D1 antag, D1 potentiator, Chronic BCR inh)
O=C(c1ccc2c(c1)OCO2)N(c1ccccc1)C1C=CS(=O)(=O)C1 (stereo not given)	D1 antag -40
O=C(C1=C[C@@H](c2csc3ccccc23)C[C@@H](OCc2ccc(CO)cc2)O1)N1CCN(Cc2ccc3c(c2)OCO3)CC1	DRD3 antagonist inconclusive, Chronic BCR inh inconclusive
CCCc1nc2ccc(Cl)cn2c1Cc1ccc(C)cc1	none (no result: D1 agonist, D1 antag, D1 potentiator, Chronic BCR inh)
CC(=O)NS(=O)(=O)c1cccnc1Nc1cccc(Cl)c1C	D1 antag -33
CC(C)CC(=O)NC(Nc1ccc([N+](=O)[O-])cc1)C(Cl)(Cl)Cl (stereo not given)	D1 antag -40
CN(C(=S)NC(=O)C1CCCC1)c1ccccc1	none (no result: D1 agonist, D1 antag, D1 potentiator, Chronic BCR inh)
COc1ccc(OC)c(CN2CCN(c3ccccc3OC)CC2)c1	DRD3 antagonist -91.9
CC(=O)c1cccc(NC(=O)COC(=O)c2ccc3c(c2)OCO3)c1	D1 antag -31 (no result: D1 potentiator)
Cc1cccc(-c2ccc3ncnc(NCc4cccs4)c3c2)c1	D1 antag -46.0!, Chronic BCR inh inconclusive (no result: DRD3 antagonist, D3 ag)
CCn1cc(Cl)c(C(=O)Nc2cccc(C(F)(F)F)c2)n1	D1 antag -36, Chronic BCR inh inconclusive
CCN(CC)c1ccc2cc(-c3nnc(Nc4ccc(C)cc4)s3)c(=O)oc2c1	D1 agonist 420.8, D1 antag -59.9 (no result: DRD3 antagonist)
Cc1ccc(C(=O)C(C)Oc2cccc(NC(=O)c3ccco3)c2)cc1 (stereo not given)	D1 agonist 42
c1ccc(COc2ccccc2CNc2nn[nH]n2)cc1	D1 antag -75
O=C1c2cccnc2C(O)N1Cc1ccccc1 (stereo not given)	none
Cc1ccc2c(c1)[C@@H]1CN(C)CC[C@@H]1N2S(=O)(=O)c1ccc([N+](=O)[O-])cc1	D1 agonist 60, DRD3 antagonist -107
CCN(CC)C(=O)C1CCN(Cc2cccc(OCc3ccccc3)c2)CC1	DRD3 antagonist -61.1
COc1ccc([C@H]2/C=C\CN(C(=O)c3ccccc3)[C@@H](C)C(=O)N2Cc2ccc(F)cc2)cc1	none (no result: D1 agonist, D1 antag, D1 potentiator, Chronic BCR inh)
CN(C)S(=O)(=O)c1ccc(NC(=O)COC(=O)C2COc3ccccc3O2)cc1 (stereo not given)	D1 antag -94
O=C(CN1CCN(S(=O)(=O)N2CCCCC2)CC1)Nc1ccc(Cl)c(Cl)c1	D1 agonist 43, D1 antag -79
O=C(Cn1nnc(-c2ccccc2-n2cnnn2)n1)NCc1ccccc1	DRD3 antagonist -109
O=S(=O)(c1cccc(C(F)(F)F)c1)N1CCN(c2nc(-c3cccs3)nc3cc(Cl)ccc23)CC1	none (no result: DRD3 antagonist, Chronic BCR inh, D3 ag)
CCOC(=O)c1c(CN2CCN(CCO)CC2)n(-c2ccccc2)c2cc(Br)c(O)cc12	Chronic BCR inh inconclusive
CCc1ccc(S(=O)(=O)N2c3ccc(C)cc3C3CN(C)CCC32)cc1 (stereo not given)	DRD3 antagonist inconclusive
Fc1ccc(CN2CCC(Cc3ccccc3)CC2)cc1F	DRD3 antagonist inconclusive
CCc1cccc(CC)c1NC(=O)CN(C)S(=O)(=O)c1ccc2c(c1)n(C)c(=O)c(=O)n2C	none (no result: DRD3 antagonist, Chronic BCR inh)
O=C(CSc1nc2c(cnn2-c2ccc(F)cc2)c(=O)[nH]1)Nc1ccc(Br)cc1	none (no result: DRD3 antagonist, Chronic BCR inh)
CCN(C[C@H]1N[C@@](CC)(C(=O)OC)[C@H]2C(=O)N(Cc3ccccc3)C(=O)[C@@H]12)C(=O)c1ccc(F)cc1	none (no result: D1 agonist, D1 antag, D1 potentiator)
CCOc1ccc(CCN2C(=S)N([C@@H](Cc3ccc(O)cc3)CN3CCC[C@@H]3CN3C(=S)NC[C@@H]3CC(C)C)C[C@@H]2CC(C)C)cc1	DRD3 antagonist inconclusive (no result: D1 agonist, D1 antag, D1 potentiator, Chronic BCR inh)
CN1CCN(CCC(=O)N/N=C/c2ccccc2F)CC1	none
COc1ccc(CCN2CC(C(=O)OCC(=O)N(C)Cc3ccccc3)CC2=O)cc1OC (stereo not given)	D1 antag -35, Chronic BCR inh inconclusive
CC(C)(C)C1CCC(OCC(O)CN2CCN(c3ccccn3)CC2)CC1 (stereo not given)	D3 ag 65.2
COc1ccc(C(=O)NC(=S)Nc2ccc(CN3CCOCC3)cc2)cc1	none
CC(CC(=O)Nc1ccc2c(c1)c(=O)n(C)n2Cc1ccc(F)cc1)c1ccccc1 (stereo not given)	none (no result: D1 agonist, D1 antag, D1 potentiator, Chronic BCR inh)

Bioassay records from PubChem BioAssay.
